Measured values from PubChem BioAssay AID651956 (Broad Institute, 2012).
Results with a measured potency or affinity are listed apart. Inconclusive results are not listed. Active and inactive are the calls of the source.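 Rule for the calls: active = in every test run, a fitted half-maximal concentration for signal decrease at or below twice the highest tested concentration; inconclusive = runs disagree, flat 30 to 70% decrease, or poor fit; inactive = the rest.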

Test: miR-122 activators in hepatoma reporter cells, dose response, cell-based, Huh7 psiCHECK-miR122, Renilla luciferase, cherry-picked (AID 651956);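 note: Renilla luciferase from a miR-122 sensor reporter so lower signal means miR-122 activation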
Details: 48 h; series mostly up to 35 µM

outcome, inactive:
Cc1onc(-c2ccccc2)c1C(=O)NCc1ccccn1
COC(=O)C[C@@H]1CC[C@@H]2[C@H](COc3ccc(NS(=O)(=O)c4ccc(F)cc4)cc3C(=O)N2C)O1
C[C@@H]1CN([C@@H](C)CO)C(=O)c2cccc(NC(=O)c3ccc(-c4nccs4)cc3)c2O[C@H]1CN(C)Cc1ccc2c(c1)OCO2
COc1cccc(CNC(=O)C[C@@H]2CC[C@@H]3[C@@H](COc4ccc(NC(C)=O)cc4C(=O)N3C)O2)c1
C[C@H]1CN([C@@H](C)CO)S(=O)(=O)c2ccc(-c3ccccc3F)cc2O[C@@H]1CN(C)Cc1cccnc1
CC(C)NC(=O)N(C)C[C@H]1Oc2cc(C#C[C@H](C)O)ccc2S(=O)(=O)N([C@@H](C)CO)C[C@H]1C
COc1cccc(NC(=O)C[C@@H]2CC[C@@H]3[C@@H](COc4ccc(NS(=O)(=O)c5cccc(F)c5)cc4C(=O)N3C)O2)c1
CN1C(=O)c2cc(NC(=O)c3ccc4c(c3)OCO4)ccc2OC[C@H]2O[C@@H](CC(=O)O)CC[C@@H]21
CN1C(=O)c2cc(NC(=O)C3CC3)ccc2OC[C@@H]2O[C@H](CC(=O)NC3CCC3)CC[C@H]21
O=C(COc1cccc2ccccc12)Nc1nc2ccccc2[nH]1
CN(C[C@H]1N[C@@H](CO)[C@H]1c1ccc(-c2ccccc2)cc1)C(=O)C1CCC1
C[C@H]1CN([C@@H](C)CO)S(=O)(=O)c2ccc(C#Cc3ccccc3F)cc2O[C@@H]1CN(C)C(=O)c1ccc2c(c1)OCO2
COc1ccc(C#Cc2ccc3c(c2)O[C@H](CN(C)C(=O)CN2CCOCC2)[C@@H](C)CN([C@@H](C)CO)S3(=O)=O)cc1
CC1CCN(CCc2nc3cc(NC(=O)Nc4ccccc4)ccc3n2C)CC1
CCS(=O)(=O)Nc1ccc2c(c1)C(=O)N(C)[C@H]1CC[C@H](CC(=O)NCCCN3CCOCC3)O[C@H]1CO2
COCC(=O)N1[C@@H](CO)[C@@H]2c3ccccc3N(C(=O)C3CC3)C[C@@H]21
O=C(N/N=C/c1ccco1)c1cccc(N2CCCC2=O)c1
CCNC(=O)C[C@H]1CC[C@H]2[C@@H](COc3ccc(NC(=O)c4ccccc4)cc3C(=O)N2C)O1
COCCN(C[C@@H]1[C@@H](c2ccccc2)[C@H](CO)N1C(=O)C1CCC1)C(C)=O
CN1C(=O)c2cc(NC(=O)Nc3ccc(Cl)cc3)ccc2OC[C@H]2O[C@H](CC(=O)NCCN3CCCCC3)CC[C@H]21
C/C=C/c1ccc([C@@H]2[C@@H](CO)N(Cc3ccccn3)[C@H]2CNC(=O)CC)cc1
CN1C(=O)c2cc(NC(=O)Cc3ccccc3)ccc2OC[C@H]2O[C@H](CC(=O)O)CC[C@H]21
Oc1ccc(/C=N/Nc2nccnc2Cl)c(O)c1
Cc1ccc(-c2nnn(CC(=O)N(CC(=O)NCC3CCCO3)c3ccccc3)n2)o1 (centres undefined)
COc1ccc(-c2cn3c(C)c(C(=O)Nc4cccc(NC(C)=O)c4)sc3n2)cc1
CCNC(=O)CCC(=O)Nc1cc(Cl)ccc1C
Cc1cc(C)n(C(=O)Cn2nc(C)c(Br)c2C)n1
CN1C(=O)c2cc(NC(=O)c3cccs3)ccc2OC[C@@H]2O[C@@H](CC(=O)NCCN3CCCCC3)CC[C@H]21
COc1cccc(C(=O)Nc2ccc3c(c2)C(=O)N(C)[C@H]2CC[C@H](CC(=O)NCc4ccc(F)cc4)O[C@H]2CO3)c1
CC(=O)N1[C@@H](CO)[C@@H](c2ccccc2)[C@@H]1CNC(=O)CN1CCOCC1
COc1cc2nc(C3CCC3)n(NC(=O)C3CCCC(OC)C3)c(=O)c2cc1OC (centres undefined)
CCNC(=O)Nc1ccc2c(c1)C(=O)N(C)[C@H]1CC[C@H](CC(=O)NCCOC)O[C@@H]1CO2
CNC(=O)C[C@H]1CC[C@H]2[C@@H](COc3ccc(NC(=O)C4CC4)cc3C(=O)N2C)O1
COc1cccc(NC(=O)N2[C@H](CO)[C@@H](c3ccccc3)[C@H]2CNCC(C)C)c1
CCOc1ccc(CCNC(=O)C2CCN(S(=O)(=O)N3CCC(C)CC3)CC2)cc1OCC
Cc1ccc(-n2c(Cc3ccccc3)n[nH]c2=S)cc1
CC(=O)N1[C@H](CO)[C@@H](c2ccccc2)[C@H]1CN(C)C(=O)CN1CCOCC1
CO[C@@H]1CN(C)C(=O)c2ccc(NS(=O)(=O)c3ccc(C)cc3)cc2OC[C@@H](C)N(C(=O)NC(C)C)C[C@H]1C
C/C=C/c1ccc([C@H]2[C@@H](CO)N(C(=O)C3CC3)[C@H]2CN(C)C(=O)CC2CC2)cc1
